GLA inh pH 4.5 = qHTS Assay for Inhibitors of Human alpha-Galactosidase at pH 4.5; purified enzyme, 4-MU-alpha-Gal fluorescence, pH 4.5; Alpha-galactosidase A (Homo sapiens), P06280; activity change, negative = inhibition, % at 105 µM; 230,000 tested, under 10 active;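 further: 0% = full activity with enzyme and -100% = basal without enzyme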
Target sequence (P06280 whole entry, looked up): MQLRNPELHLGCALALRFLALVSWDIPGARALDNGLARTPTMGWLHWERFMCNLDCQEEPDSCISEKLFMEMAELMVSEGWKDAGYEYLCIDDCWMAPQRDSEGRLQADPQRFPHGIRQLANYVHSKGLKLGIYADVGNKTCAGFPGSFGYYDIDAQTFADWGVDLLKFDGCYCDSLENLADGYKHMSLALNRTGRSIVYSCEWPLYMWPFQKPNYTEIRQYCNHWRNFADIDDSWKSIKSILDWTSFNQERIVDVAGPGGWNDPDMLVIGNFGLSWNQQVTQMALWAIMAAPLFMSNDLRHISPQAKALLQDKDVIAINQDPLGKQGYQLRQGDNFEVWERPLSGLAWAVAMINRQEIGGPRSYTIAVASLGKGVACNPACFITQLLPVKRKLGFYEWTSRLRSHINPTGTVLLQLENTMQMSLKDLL
GAA spleen mod = qHTS Assay for Inhibitors and Activators of Human alpha-Glucosidase From Spleen Homogenate. Lysosomal alpha-glucosidase (Homo sapiens), P10253. human spleen homogenate, 4-MU-alpha-glucoside fluorescence. Potency, µM (titrated, usually from 79.9 µM), inactives show at the top dose activity change, negative = inhibition, usual class: inhibitors. actives 0.006% (n = 240,000);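 further: potency means the concentration at half of the fitted maximal effect; 0% = enzyme with vehicle and -100% = no enzyme basal signal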
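Compounds were titrated against alpha-glucosidase in spleen homogenate at pH 5.0, with 1 mM 4-methylumbelliferyl substrate for 40 min at 37 C. Reactions were quenched with pH 10 NaOH/glycine and fluorescence measured.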
GAA inh = qHTS Assay for Inhibitors of Human alpha-Glucosidase as a Potential Chaperone Treatment of Pompe Disease. Potency, µM (titrated, usually from 76.9 µM), for inactives: at the top dose activity change, negative = inhibition, most hits filed as inhibitors. actives 0.005% (n = 200,000). Lysosomal alpha-glucosidase (Homo sapiens), P10253. purified human GAA, 4-MU-alpha-glucoside fluorescence. AID 1466, 2008;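 further: potency means the concentration at half of the fitted maximal effect; plate controls were uninhibited enzyme wells for no effect and no-enzyme background for full effect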
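Enzyme (4 nM final) mixed with compound (up to 77 uM), then 4-MU-alpha-D-pyranoside (400 uM final) added; 20 min at room temperature, pH 5.0. Reaction stopped at pH 10, fluorescence read, AC50 derived by Hill fit.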
GLA spleen mod = qHTS Assay for Inhibitors and Activators of Human alpha-Galactosidase From Spleen Homogenate; actives 0.008% (n = 240,000); Potency, µM (highest dose often 80 µM), inactives show top-dose activity change, negative = inhibition, usual class: inhibitors; Alpha-galactosidase A (Homo sapiens), P06280; human spleen homogenate, 4MU-alpha-Gal fluorescence, 40 min;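 further: potency means the concentration at half of the fitted maximal effect; 0% = enzyme with vehicle and -100% = no enzyme basal signal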
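Spleen homogenate 1 ug + cpd (titration) + 4-MU-alpha-D-galactopyranoside 1 mM; 37C 40 min; 50 mM citrate/phosphate pH 5.0, 0.01% Tween-20; stop pH 10; fluorescence 365/440; AC50 via Hill.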
GAA glycogen = qHTS Assay for Inhibitors and Activators of Human alpha-Glucosidase Cleavage of Glycogen; Potency, µM (titrated, usually from 76.4 µM), without a hit: at the top dose activity change, negative = inhibition, usual class: inhibitors; recombinant GAA, glycogen substrate, Amplex Red glucose oxidase fluorescence; actives 0.38% (n = 300,000);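 further: potency means the concentration at half of the fitted maximal effect; 0% = full enzyme reaction and -100% = no-enzyme basal signal; the screen sought inhibitors and activators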
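Recombinant enzyme (4 nM final) with compounds titrated up to 77 uM and bovine liver glycogen (30 ug) in citrate pH 5.0, 0.01% Tween-20, 37 C 40 min. Released glucose detected by Amplex Red/glucose oxidase (Ex 573/Em 610); AC50 from Hill fits.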
N370S GC mod = qHTS Assay for Inhibitors and Activators of N370S glucocerebrosidase as a Potential Chaperone Treatment of Gaucher Disease | N370S GC spleen homogenate, 4MU-glucoside fluorescence | Potency, µM (doses to about 59.4 µM), inactives show at the top dose activity change, negative = inhibition, most hits filed as inhibitors | actives 0.092% (n = 330,000);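 further: potency means the concentration at half of the fitted maximal effect; 0% = full enzyme activity and -100% = no enzyme basal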
* hit, by the source's call; ? = inconclusive; . = no result shown; [ ] = remark or other dose. An excerpt weighted towards active compounds, which were near 0.43% of everything screened. The call rests on the fitted dose curve; in most records, active means well fitted curve in the direction sought with a large enough effect; inconclusive means small, poorly fitted or top-dose-only effect, or another doubt; inactive means no such curve, though single readings can be large; an effect the other way counts as inactive or inconclusive.

SMILES	GLA inh pH 4.5	GAA spleen mod	GAA inh	GLA spleen mod	GAA glycogen	N370S GC mod
C=CCc1c(C)nc(-c2ccccc2)nc1N/N=C(\C)c1ccccc1	-1	-1%	5%	5%	?	10µM*
COc1ccc(N2CCN(CC(=O)NC(=O)NCc3ccco3)CC2)cc1	-11	-3%	2%	-6%	-2%	5%
Cc1cc(C)cc(N2C(N)=NC(N)=NC2c2ccccc2F)c1 (centres undefined)	.	.	.	.	-12%	16µM*
O=C(O)c1ccc2cc(-c3ccc(O)c(C45CC6CC(CC(C6)C4)C5)c3)ccc2c1	4	1%	.	-6%	.	6%
CC1(C)Nc2ccc(O)cc2-c2c1ssc2=S	-8	4%	2%	-1%	40µM*	-11%
COc1ccc(C(=O)COC(=O)CN2CC(=O)Oc3ccccc32)cc1Br	3	-4%	6%	-3%	3.1µM*	-2%
COc1cc(-c2nc3sccn3c2Nc2c(C)cccc2C)ccc1O	.	.	.	.	-18%[76.3 µM]	.
O=C(NCCCCc1ccccc1)C12CN(Cc3ccccc3)CC1C(c1ccc([N+](=O)[O-])cc1)=NO2 (centres undefined)	-19	-4%	?	-8%	-1%	10µM*
COc1ccccc1N(O)C1CC(=O)N(c2ccc(Br)cc2)C1=O (centres undefined)	-1	0%	-1%	2%	8.9µM*	5%
C#CCOCCOCCOCCNc1nc(N2CCN(C(=O)CCCCCCCCCCNC(=O)[C@H](CCCCN)n3cc(CCO)nn3)CC2)nc(N2CCN(C(=O)CCCCCCCCCCNC(=O)[C@H](CCCN=C(N)N)n3cc(C[C@@H](C)CC)nn3)CC2)n1	.	.	.	.	.	7.9µM*
CCCCCCCCCCCCCCCCCCCCCCCCCCCCCC	.	0%	.	-24%	.	-5%
CCCCCCCCCCCCCC[C@@H](O)[C@@H](O)[C@@H](N)CO	.	-11%	.	4%	.	-15%
COCCCNC(=O)c1c(NC(=O)c2nc(S(C)(=O)=O)ncc2Cl)sc2c1CCCC2	.	.	.	.	17%[76.3 µM]	.
O=S(=O)(O)c1ccc2c(c1)-c1nc-2nc2[nH]c(nc3nc(nc4[nH]c(n1)c1ccc(S(=O)(=O)O)cc41)-c1ccc(S(=O)(=O)O)cc1-3)c1ccc(S(=O)(=O)O)cc21	.	1%	.	-10%	.	-3%
Cc1ccc(NC(=O)CSc2nnc(-c3cc4occc4n3C)n2-c2ccccc2C)c(Cl)c1	.	.	.	.	-9%[76.3 µM]	.
COc1ccc(N(CC(=O)Nc2cccc(C)c2C)S(=O)(=O)c2c(C)[nH]c(=O)[nH]c2=O)cc1	1	1%	.	10%	4%	2%
COc1ccccc1CNC(=O)Nc1cccs1	-12	0%	-3%	1%	28µM*	26%
Cc1ccccc1-c1ccc2ncnc(N3CCOCC3)c2c1	.	18%	.	7%	.	24%
CC1CCC(NC(=O)Nc2cccs2)CC1 (centres undefined)	1	-7%	-8%	0%	16µM*	2%
C=C1CCN(C(C(=O)O)C(C)C)S(=O)(=O)c2ccccc21 (centres undefined)	.	-6%	.	0%	.	7%
COC(=O)c1c(C)sc(-c2c(-c3ccc4c(c3)OCCO4)[nH]c3[nH]c(=O)[nH]c(=O)c23)c1O	.	.	.	.	25µM*	.
Oc1ccc(/C=N/N2CCN(C3c4ccccc4-c4ccccc43)CC2)cc1	-25	3%	-3%[15.4 µM]	6%	-21%	12%
Cc1c(N=Cc2nc3ccccc3[nH]2)c(=O)n(-c2ccccc2)n1C	8	6%	-8%	10%	8.9µM*	12%
COC(=O)C1=C(C)N(Cc2ccc(C)cc2)C(=O)/C1=C\c1cc(OC)c(OC)c(OC)c1	-2	-4%	-2%	-4%	-5%	-18%
CN(C)CCNC(=O)c1ccc(-n2c(-c3ccccc3)cc3c2CCCC3)cc1	.	.	.	.	14%[76.3 µM]	.
SMILES	GLA inh pH 4.5	GAA spleen mod	GAA inh	GLA spleen mod	GAA glycogen	N370S GC mod
Oc1ccc(C2Nc3cccc4cccc(c34)N2)c(O)c1	-25	-5%	3%	8%	20µM*	-4%
CCn1c(SCC(=O)c2ccc(O)c(O)c2)nnc1-c1ccccc1OC	0	-15%	-15%	2%	25µM*	-1%
O=C(CC1SC(=O)N(c2ccccc2)C1=O)Nc1cccc2ccccc12 (centres undefined)	0	-2%	.	4%	?	-8%
O=S(=O)(Nc1cc(O)cc2cccnc12)c1ccc(Br)s1	.	4%	.	-10%	.	-5%
C=CCC(C)(O)C#Cc1ccccc1 (centres undefined)	2	-3%	.	7%	.	-3%
COc1ccc(NC(=S)NNc2ccc([N+](=O)[O-])cc2S(=O)(=O)Nc2ccc(C)cc2C)cc1	-12	-2%	?	1%	?	22µM*
COc1ccc(OC)c(Nc2nc(=O)c3cccnc3s2)c1	9	2%	?	1%	28µM*	4%
Cc1ccc(NS(=O)(=O)c2ccc(N3CCN(c4ccc(O)cc4)CC3)c([N+](=O)[O-])c2)c(C)c1	-8	1%	-4%	4%	?	14µM*
Cc1ccc2sc(NNC(=O)C3=COCCO3)nc2c1C	-5	10%	-3%	6%	6.3µM*	-11%
C/C(CC(=O)Nc1ccc(Cl)cc1C(F)(F)F)=N\NC(N)=S	-3	4%	.	7%	?	-2%
N#Cc1cc(-c2ccccc2)oc1/N=C/c1ccccc1O	3	-7%	-6%	1%	?	4%
Cc1ccccc1-c1ccc(C=Nc2c(C)n(C)n(-c3ccccc3)c2=O)o1	-3	4%	-11%	3%	16µM*	4%
Clc1ccc(-c2nc3cnccn3c2Nc2ccc3c(c2)OCO3)cc1	-1	1%	-1%	8%	?	-16%
O=C(NNC(=O)c1cccnc1)NC1CCCCC1	-2	-1%	2%	1%	-3%	-7%
COc1cc(C(Nc2ccccn2)c2ccc3ccc(C)nc3c2O)cc(OC)c1O (centres undefined)	-3	1%	3%	-1%	18µM*	-6%
CSc1ccccc1NC(=O)CN(C)CC(=O)Nc1cc(C)ccc1C	-4	-3%	-11%	-10%	18%	-4%
Cn1c(=O)c2c(nc(N/N=C/c3cccs3)n2C)n(C)c1=O	-3	-8%	-10%	-8%	?	-3%
CC(=O)Oc1c(C)cc(O)c2ccccc12	-1	2%	2%	4%	14µM*	8%
Cc1nc2ncccn2c1-c1csc(Nc2ccc(O)cc2)n1	-3	0%	-4%	-1%	22µM*	-2%

Assay outcomes deposited in PubChem by National Center for Advancing Translational Sciences (NCATS).
